Assay [1] is described as follows: Human pregnane X receptor (PXR) small molecule agonists, qHTS cell viability counter screen (AID 1346977). Note: nearly all actives have a fitted effect of over 50% in size. Summed up:
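PXR-Luc HepG2 cells (2,000/well, 5% charcoal-stripped FBS) preincubated 5 hr, then exposed to compounds 24 hr at 37 C. Viability read in the same wells by CellTiter-Fluor fluorescence, reagent added at 23 hr, 1 hr incubation.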
On the technique in general: In qHTS, concentration-response curves come from the screen itself.

Assay [2] can be described thus: Caspase-3/7 induction in HepG2 cells by small molecules, qHTS assay (AID 1346978). Note: nearly all actives have a fitted effect of over 15% in size. Summed up: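 Wild-type HepG2 cells, 2,000/well, settled 5 hr at 37 C and 5% CO2, then compound-treated for 17 hr; caspase-3/7 activity read by luminescent Caspase-Glo 3/7 after 30 min at room temperature.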
Assay [3] can be described thus: Caspase-3/7 induction in CHO-K1 cells by small molecules, qHTS cell viability counter screen (AID 1346979). Note: nearly all actives have a fitted effect of over 35% in size. Note: potency is the fitted concentration of half-maximal effect. The procedure, abridged: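 Wild-type CHO-K1 cells (1,500/well) treated with compound after 5 h plating; after 16 h at 37C, viability read as CellTiter-Fluor fluorescence following 1 h reagent incubation, in the same wells as the caspase read.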
A short description of assay [4]: Caspase-3/7 induction in CHO-K1 cells by small molecules, qHTS assay (AID 1346980). Note: nearly all actives have a fitted effect of over 15% in size. The procedure, abridged:
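Wild-type CHO-K1 cells exposed to compounds for 17hr at 37 C, 5% CO2. Caspase-3/7 activity then measured by Caspase-Glo 3/7 luminescence after 30min at room temperature.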

Assay [5] can be described thus: Caspase-3/7 induction in HepG2 cells by small molecules, qHTS cell viability counter screen (AID 1346981). Note: series mostly up to about 92 µM; nearly all actives have a fitted effect of over 30% in size. Summed up: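 Treatment of HepG2 cells with DMSO-delivered compounds ran 16 hr at 37 C following a 5-hr pre-incubation of 2,000 cells/well. CellTiter-Fluor fluorescence, read after 1 hr, served as the viability measure in a qHTS format.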
The target in assay [6] is Nuclear receptor subfamily 1 group I member 2 (Homo sapiens) (UniProt O75469). Briefly: Human pregnane X receptor (PXR) small molecule agonists, qHTS assay (AID 1346982). Note: nearly all actives have a fitted effect of over 35% in size. Note: potency is the fitted concentration of half-maximal effect. Summed up:
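Stable HepG2 line reporting PXR-mediated CYP3A4 expression via luciferase. Treatment: 24 hr with compounds in DMSO at 37 C. Detection: ONE-Glo luminescence.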

Assay [7] has as its target Cytochrome P450 2D6 (Homo sapiens) (UniProt P10635). Briefly: Cytochrome P450 Family 2 Subfamily D Member 6 (CYP2D6) small molecule antagonists: luciferase reporter qHTS assay (AID 1671196). Note: nearly all actives have a fitted effect of over 50% in size. Note: potency is the fitted concentration of half-maximal effect. The procedure, abridged: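 Chemicals tested for interference with CYP2D6 activity; proluciferin substrate, NADPH regeneration, 1 h at room temperature, luminescent detection.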
(In general: A reporter such as luciferase makes a cellular process visible.)

The target of assay [8] is Cytochrome P450 2C19 (Homo sapiens) (UniProt P33261). Briefly: Cytochrome P450 Family 2 Subfamily C Member 19 (CYP2C19) small molecule antagonists: luciferase reporter qHTS assay (AID 1671197). Note: nearly all actives have a fitted effect of over 65% in size. Note: potency is the fitted concentration of half-maximal effect. Summed up: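 Inhibition of CYP2C19 was scored from loss of luminescence in a P450-Glo proluciferin substrate assay, NADPH-started and run 1 h at 37C, with ketoconazole as positive control.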

In assay [9] the target is Cytochrome P450 2C9 (Homo sapiens) (UniProt P11712). Briefly: Cytochrome P450 Family 2 Subfamily C Member 9 (CYP2C9) small molecule antagonists: luciferase reporter qHTS assay (AID 1671198). Note: nearly all actives have a fitted effect of over 50% in size. Note: potency is the fitted concentration of half-maximal effect. The procedure, abridged: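 P450-Glo proluciferin substrate with CYP2C9 enzyme; 10 min RT preincubation, then NADPH regeneration 1 h at 37C; luciferin detection reagent 20 min RT, luminescence in relative luminescence units.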

Assay [10] deals with Cytochrome P450 1A2 (Homo sapiens) (UniProt P05177). Briefly: Cytochrome P450 Family 1 Subfamily A Member 2 (CYP1A2) small molecule antagonists: luciferase reporter qHTS assay (AID 1671199). Note: nearly all actives have a fitted effect of over 50% in size. Note: potency is the fitted concentration of half-maximal effect. The procedure, abridged: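 Read-out is luminescence from luciferin detection reagent (20 min) proportional to CYP1A2 activity; compounds in DMSO preincubated 10 min with enzyme and proluciferin substrate, then NADPH regeneration solution, 1 h, room temperature.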

The target of assay [11] is Voltage-gated inwardly rectifying potassium channel KCNH2 (Homo sapiens) (UniProt Q12809). Briefly: Human Ether-a-go-go-Related Gene (hERG) channel small molecule antagonists: fluorescence cell-based qHTS assay (AID 1671200). Summed up: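 hERG-U2OS cells plated overnight at 37 C, loaded with FluxOR II dye 1 h at RT in dark; after 10 min, thallium stimulus added. Fluorescence (480/540 nm) read kinetically for 2 min at 1 s intervals.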
In general terms: Block of hERG is tested as a sign of cardiac risk.

Assay [12] has as its target Cytochrome P450 3A4 (Homo sapiens) (UniProt P08684). Briefly: Cytochrome P450 Family 3 Subfamily A Member 4 (CYP3A4) small molecule antagonists: luciferase reporter qHTS assay (AID 1671201). Note: nearly all actives have a fitted effect of over 50% in size. Note: potency is the fitted concentration of half-maximal effect. The procedure, abridged: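 P450-Glo CYP3A4 luminescent assay: compounds preincubated 10 min at room temperature with enzyme and proluciferin substrate, NADPH regeneration added, 1 h room-temperature reaction, stopped with luciferin detection reagent; luminescence read after 20 min. Ketoconazole positive control.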

Assay [13] concerns the target Nuclear receptor subfamily 1 group I member 2 (Rattus norvegicus) (UniProt Q9R1A7). Briefly: Rat pregnane X receptor (rPXR) activation by small molecules, qHTS assay (AID 1346983). Note: nearly all actives have a fitted effect of over 20% in size. Particulars: rPXR luciferase reporter cells, One-Glo luminescence, 24 h; max activation: stronger effect = higher value. The procedure, abridged: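 Cell-based rPXR activation assay: rPXR cells, 2,000 per well, rested 5hr at 37 C, then exposed to compounds in DMSO for 24 hr at 37 C. Luciferase activity read by One-Glo luminescence after 30 min at room temperature.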

Assay [14] deals with Nuclear receptor subfamily 1 group I member 2 (Homo sapiens) (UniProt O75469). Briefly: CYP3A4 induction through human pregnane X receptor (PXR) by small molecules, qHTS assay (AID 1346984). Note: nearly all actives have a fitted effect of over 40% in size. The procedure, abridged: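 After 24 h at 37C with compound, DPX-2 cells (HepG2, co-transfected PXR response element and CYP3A4 promoter-luciferase) got 3uM final P450-Glo Luciferin-IPA for 3 h; One-Glo luminescence followed.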

For assay [15] the target is unchanged. Briefly: Human pregnane X receptor (PXR) activation by small molecules, qHTS assay (AID 1346985). Note: nearly all actives have a fitted effect of over 40% in size. Summed up:
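DPX-2 cells (HepG2 co-transfected with a PXR response element and a CYP3A4-promoter luciferase construct) were seeded at 2,000 per well, rested 5 hr at 37C, then exposed to DMSO-dissolved compounds for 24 hr. Activation was read as luciferase luminescence.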

“And” between values parts separate entries of the source, which are not always exact repeats. Identical values can stand only once. A number with no mark means an inactive call. Records with an inconclusive call do not appear. The source made the active and inactive calls. Calls come from the whole dose curve; as a rule, active = well fitted curve in the direction sought with a large enough effect in the repeat runs; inconclusive = weak or mixed curves; inactive = no such curve, though single readings can be large; an effect the other way counts as inactive or inconclusive.
% is set by controls: 0 for no effect and ±100 for the full control effect.

Cytochrome P450 2C9 (Homo sapiens), sequence (P11712 whole entry, looked up): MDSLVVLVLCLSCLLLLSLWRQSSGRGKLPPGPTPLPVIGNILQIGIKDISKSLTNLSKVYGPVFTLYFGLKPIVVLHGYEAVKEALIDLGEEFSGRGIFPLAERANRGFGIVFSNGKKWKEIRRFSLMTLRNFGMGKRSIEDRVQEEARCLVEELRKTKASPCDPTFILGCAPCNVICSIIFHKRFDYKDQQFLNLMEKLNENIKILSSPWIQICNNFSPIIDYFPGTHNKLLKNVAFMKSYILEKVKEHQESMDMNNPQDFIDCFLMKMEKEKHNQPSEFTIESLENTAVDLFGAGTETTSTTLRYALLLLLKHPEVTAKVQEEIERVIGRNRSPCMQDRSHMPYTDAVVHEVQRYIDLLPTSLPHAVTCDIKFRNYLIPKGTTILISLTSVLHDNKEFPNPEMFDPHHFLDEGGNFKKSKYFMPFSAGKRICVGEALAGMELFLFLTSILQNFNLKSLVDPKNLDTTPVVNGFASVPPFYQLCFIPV
Cytochrome P450 2D6 (Homo sapiens), sequence (P10635 whole entry, looked up): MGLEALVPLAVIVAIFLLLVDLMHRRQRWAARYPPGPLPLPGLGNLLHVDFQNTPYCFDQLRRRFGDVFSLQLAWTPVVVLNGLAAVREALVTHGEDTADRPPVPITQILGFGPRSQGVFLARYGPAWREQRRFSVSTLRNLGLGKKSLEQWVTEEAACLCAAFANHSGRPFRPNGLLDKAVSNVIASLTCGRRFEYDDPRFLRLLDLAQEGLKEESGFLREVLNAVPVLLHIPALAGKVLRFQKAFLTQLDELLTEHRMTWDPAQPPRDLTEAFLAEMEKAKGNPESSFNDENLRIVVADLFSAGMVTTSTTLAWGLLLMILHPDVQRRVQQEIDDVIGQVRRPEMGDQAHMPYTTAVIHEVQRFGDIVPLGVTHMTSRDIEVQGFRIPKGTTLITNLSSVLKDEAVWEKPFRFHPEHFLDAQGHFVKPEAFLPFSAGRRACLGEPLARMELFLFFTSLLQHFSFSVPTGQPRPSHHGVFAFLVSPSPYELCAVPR
Cytochrome P450 3A4 (Homo sapiens), sequence (P08684 whole entry, looked up): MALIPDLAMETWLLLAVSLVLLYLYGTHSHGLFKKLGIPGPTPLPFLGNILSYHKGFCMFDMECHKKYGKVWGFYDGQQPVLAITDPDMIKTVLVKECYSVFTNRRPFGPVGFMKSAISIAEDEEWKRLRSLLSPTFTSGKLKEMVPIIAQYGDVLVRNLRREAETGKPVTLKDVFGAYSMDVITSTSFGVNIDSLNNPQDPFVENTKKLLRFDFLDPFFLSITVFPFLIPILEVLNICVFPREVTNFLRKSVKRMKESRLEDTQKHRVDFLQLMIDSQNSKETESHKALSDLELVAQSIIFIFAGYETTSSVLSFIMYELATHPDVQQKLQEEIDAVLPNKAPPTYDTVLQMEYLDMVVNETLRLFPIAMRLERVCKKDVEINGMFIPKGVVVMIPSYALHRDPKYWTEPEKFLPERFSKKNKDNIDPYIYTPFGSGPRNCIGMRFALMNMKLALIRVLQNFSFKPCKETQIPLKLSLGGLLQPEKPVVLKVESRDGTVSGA
Cytochrome P450 2C19 (Homo sapiens), sequence (P33261 whole entry, looked up): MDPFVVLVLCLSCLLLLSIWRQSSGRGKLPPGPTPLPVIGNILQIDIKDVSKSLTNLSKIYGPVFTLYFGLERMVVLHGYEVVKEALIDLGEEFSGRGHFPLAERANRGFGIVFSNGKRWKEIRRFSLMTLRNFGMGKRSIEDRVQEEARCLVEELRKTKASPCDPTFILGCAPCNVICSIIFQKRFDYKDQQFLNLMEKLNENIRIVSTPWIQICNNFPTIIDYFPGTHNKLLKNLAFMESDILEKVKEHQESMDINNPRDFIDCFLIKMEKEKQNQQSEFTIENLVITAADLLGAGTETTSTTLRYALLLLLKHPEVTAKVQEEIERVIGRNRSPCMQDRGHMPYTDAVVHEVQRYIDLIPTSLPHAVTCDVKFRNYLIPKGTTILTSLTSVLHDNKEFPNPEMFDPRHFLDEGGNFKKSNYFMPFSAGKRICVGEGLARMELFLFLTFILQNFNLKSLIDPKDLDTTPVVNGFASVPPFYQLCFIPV
Voltage-gated inwardly rectifying potassium channel KCNH2 (Homo sapiens), sequence (Q12809 whole entry, looked up): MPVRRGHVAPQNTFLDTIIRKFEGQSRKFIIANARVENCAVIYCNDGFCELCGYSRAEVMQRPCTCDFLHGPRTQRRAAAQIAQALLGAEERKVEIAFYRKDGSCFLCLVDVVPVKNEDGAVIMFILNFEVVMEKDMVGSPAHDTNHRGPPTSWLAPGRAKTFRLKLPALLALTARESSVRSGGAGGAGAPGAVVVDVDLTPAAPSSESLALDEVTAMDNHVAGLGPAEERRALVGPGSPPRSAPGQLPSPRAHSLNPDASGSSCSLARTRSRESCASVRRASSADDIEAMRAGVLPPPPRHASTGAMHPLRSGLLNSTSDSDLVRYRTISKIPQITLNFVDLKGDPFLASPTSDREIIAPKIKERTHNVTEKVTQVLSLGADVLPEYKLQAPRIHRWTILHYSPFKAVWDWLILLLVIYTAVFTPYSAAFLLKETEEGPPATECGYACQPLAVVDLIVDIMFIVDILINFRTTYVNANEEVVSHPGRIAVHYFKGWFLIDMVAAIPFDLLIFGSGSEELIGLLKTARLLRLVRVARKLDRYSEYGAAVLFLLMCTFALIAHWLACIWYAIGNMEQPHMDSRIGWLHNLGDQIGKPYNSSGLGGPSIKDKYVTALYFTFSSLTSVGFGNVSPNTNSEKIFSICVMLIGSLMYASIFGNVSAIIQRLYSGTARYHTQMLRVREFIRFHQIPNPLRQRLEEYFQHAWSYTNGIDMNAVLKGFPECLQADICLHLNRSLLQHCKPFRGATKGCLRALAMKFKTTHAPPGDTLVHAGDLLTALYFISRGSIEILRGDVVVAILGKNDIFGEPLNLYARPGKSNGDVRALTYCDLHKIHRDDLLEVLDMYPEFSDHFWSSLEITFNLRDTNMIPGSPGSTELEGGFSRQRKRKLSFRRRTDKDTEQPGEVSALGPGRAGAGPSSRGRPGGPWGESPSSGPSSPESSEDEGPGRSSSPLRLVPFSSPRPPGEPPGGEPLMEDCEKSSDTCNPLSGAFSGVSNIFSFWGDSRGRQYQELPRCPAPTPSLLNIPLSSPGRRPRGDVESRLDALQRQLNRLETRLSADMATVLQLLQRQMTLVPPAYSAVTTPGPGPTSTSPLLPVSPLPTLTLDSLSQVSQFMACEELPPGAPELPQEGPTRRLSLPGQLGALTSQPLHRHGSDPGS
Cytochrome P450 1A2 (Homo sapiens), sequence (P05177 whole entry, looked up): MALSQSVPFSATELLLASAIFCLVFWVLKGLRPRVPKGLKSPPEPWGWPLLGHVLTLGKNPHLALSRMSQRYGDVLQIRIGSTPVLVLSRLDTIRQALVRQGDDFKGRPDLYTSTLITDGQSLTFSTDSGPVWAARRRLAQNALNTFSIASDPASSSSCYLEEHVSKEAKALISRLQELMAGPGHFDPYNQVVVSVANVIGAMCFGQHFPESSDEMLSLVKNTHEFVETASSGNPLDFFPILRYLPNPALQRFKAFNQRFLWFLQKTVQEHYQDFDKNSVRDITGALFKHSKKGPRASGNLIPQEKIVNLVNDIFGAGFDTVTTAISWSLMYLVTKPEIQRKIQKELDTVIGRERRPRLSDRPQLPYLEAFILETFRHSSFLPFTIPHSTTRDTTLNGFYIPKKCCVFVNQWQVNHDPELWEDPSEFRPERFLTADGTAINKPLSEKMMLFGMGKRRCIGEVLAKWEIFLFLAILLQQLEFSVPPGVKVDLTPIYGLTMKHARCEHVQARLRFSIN
Nuclear receptor subfamily 1 group I member 2 (Homo sapiens), sequence (O75469 whole entry, looked up): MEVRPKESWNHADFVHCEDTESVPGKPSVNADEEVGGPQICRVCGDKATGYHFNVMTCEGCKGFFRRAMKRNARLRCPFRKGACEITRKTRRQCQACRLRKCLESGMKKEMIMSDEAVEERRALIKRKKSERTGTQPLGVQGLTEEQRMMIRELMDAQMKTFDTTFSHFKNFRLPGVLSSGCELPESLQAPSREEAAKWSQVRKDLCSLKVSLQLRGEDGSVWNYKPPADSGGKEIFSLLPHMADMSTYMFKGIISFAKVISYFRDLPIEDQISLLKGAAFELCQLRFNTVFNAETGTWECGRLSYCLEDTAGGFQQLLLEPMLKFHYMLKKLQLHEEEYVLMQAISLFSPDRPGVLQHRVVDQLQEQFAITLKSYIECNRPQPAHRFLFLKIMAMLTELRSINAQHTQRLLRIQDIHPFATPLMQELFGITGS
Nuclear receptor subfamily 1 group I member 2 (Rattus norvegicus), sequence (Q9R1A7 whole entry, looked up): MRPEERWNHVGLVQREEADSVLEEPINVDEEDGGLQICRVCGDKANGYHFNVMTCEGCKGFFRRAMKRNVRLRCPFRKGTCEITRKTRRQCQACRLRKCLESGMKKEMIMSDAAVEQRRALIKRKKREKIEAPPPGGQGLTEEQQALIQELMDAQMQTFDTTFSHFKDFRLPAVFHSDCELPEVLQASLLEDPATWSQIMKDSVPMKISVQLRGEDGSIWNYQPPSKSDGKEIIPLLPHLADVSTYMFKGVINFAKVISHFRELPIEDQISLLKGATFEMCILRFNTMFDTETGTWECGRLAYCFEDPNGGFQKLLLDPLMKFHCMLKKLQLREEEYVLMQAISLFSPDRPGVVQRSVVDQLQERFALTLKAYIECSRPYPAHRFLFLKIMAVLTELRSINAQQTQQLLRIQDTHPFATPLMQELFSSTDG

For the molecule `CO[C@H]1O[C@H](CO)[C@@H](O)[C@H](O)[C@H]1O`, the Potency entry in [1], in [2], in assay [3], in [5], in assay [6] and in [7] was “inactive” throughout. Also, the Potency result in [8], in assay [9], in assay [10], in assay [11] and in assay [12] was “inactive” in each case. In addition, the outcome in assay [4] was inactive.
For the molecule `CC(C)C(=O)O`, the Potency result in assay [1], in assay [2], in assay [3], in assay [5], in [6] and in assay [7] was “inactive” throughout. The Potency entry in assay [8], in assay [9], in assay [10], in assay [11] and in [12] was “inactive” in each case. Also, in [4], the outcome was inactive.
As for `COC(=O)[C@@H]1CC2=CC(=O)CC[C@]2(C)[C@@]23O[C@@H]2C[C@@]2(C)[C@@H](CC[C@@]24CCC(=O)O4)[C@H]13`, the Potency entry in assay [1], in [2], in assay [3], in [5], in assay [6] and in assay [14] was “inactive” throughout. The Potency result in [15], in [9], in assay [10], in [11] and in assay [12] was “inactive” each time. Further, in [4], the molecule was classed as inactive. Further, in assay [13], the max activation is -1.51%.
Regarding `CC(C)OCC1CO1` (stereo not drawn), the Potency result in assay [1], in assay [2], in assay [3], in assay [5], in [6] and in assay [7] was “inactive” each time. Further, the Potency entry in assay [8], in assay [9], in assay [10], in [11] and in assay [12] was “inactive” each time. The outcome in assay [4] was inactive.
For `CN1Cc2cc(C(=O)N3CCC(C4CCNCC4)CC3)ccc2N[C@@H](CC(=O)O)C1=O`, the Potency entry in assay [1], in assay [2], in assay [3], in assay [5], in assay [6] and in [7] was “inactive” each time. Also, the Potency entry in assay [8], in assay [9], in assay [10], in assay [11] and in [12] was “inactive” throughout. Further, the molecule was classed as inactive in assay [4].
For the molecule `CC(=O)OCC(=O)[C@H]1CC[C@H]2[C@@H]3CCC4=CC(=O)CC[C@]4(C)[C@H]3CC[C@]12C`, the Potency result in assay [1], in [2], in assay [3], in assay [5], in assay [6] and in assay [14] was “inactive” each time. Moreover, the Potency result in [15], in assay [10], in assay [11] and in assay [12] was “inactive” in each case. Besides, the result in assay [4] was inactive. Besides, in [13], the max activation was 2.69%. In addition, the results for the Potency in assay [8] and in [9] were 9.77 µM (active) and 7.76 µM (active), respectively.
On to `CCC(=O)OC/C=C/c1ccccc1`, for which the Potency result in [1], in assay [2], in [3], in assay [5], in assay [6] and in assay [7] was “inactive” in each case. Also, the Potency result in assay [11] and in [12] was “inactive” each time. Moreover, the call in [4] was inactive. Also, the Potency in assay [8] was 35.6 µM (active) and 71 µM (active); in [9] it was 39.9 µM (active); in assay [10], 63.3 µM (active).
As to `CCCCN(CCCC)C(=S)SSC(=S)N(CCCC)CCCC`, the Potency result in assay [1], in [2] and in assay [5] was “inactive” throughout. In addition, the Potency in assay [3] is 27 µM (active); in assay [6] it was 30.3 µM (active); in assay [7], 28 µM (active); in [8], 17.7 µM (active); in assay [9], 2.8 µM (active); in assay [10] it was 35.2 µM (active). The Potency in [12] was 5.58 µM (active). Besides, the molecule was called inactive in [4].

(Values after PubChem BioAssay (Tox21).)
